HepG2 viability: HepG2 cytotoxicity, counter-screen for TGF-b inhibitors. HepG2 CAGA-GFP viability, ATP luminescence, 18 h. Potency, µM (series often up to 46.1 µM), usual class: cytotoxic. 410,000 tested, 0.76% active. AID 588856
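CellTiter-Glo luminescence gave cytotoxicity after 18 hours at 37 degrees C. The cells were HepG2 CAGA-GFP in 1% FBS DMEM, stimulated with 500 pg/mL TGF-beta after compound addition. %Activity was normalised to no-cell wells (complete cell-killing) and DMSO (no toxicity), and curves were fitted and classified.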
A549 tox: kills or reduces viability of A549 cells in Nrf2 counter-screen; A549 ARE-Fluc cells, CellTiter-Fluor viability, 18-24 h; Potency, µM (series often up to 46 µM), actives largely listed as inhibitors; 390,000 tested, 0.16% active; AID 504648
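A549 ARE-Fluc cells in 5% FBS OPTI-MEM, 5000 cells/well, rested 2 h then exposed to compounds in concentration-response for 18-24 h at 37 °C. Viability by CellTiter-Fluor fluorescence (Ex 405/Em 525) after 30 min; luciferase luminescence (BugLite, 15 min, RT) read afterwards.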
Nrf2 ARE act: activates Nrf2 signaling. 410,000 tested, 0.31% active. AID 624171. Potency, µM (series often up to 46.1 µM), actives largely listed as activators. AREc32 ARE-luciferase reporter (MCF7-derived line), luminescence, 24 h; also: nearly all actives have a fitted effect of over 65% in size
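Steps: seed AREc32_Fluc cells (1000/well, 5% FBS OPTI-MEM); incubate overnight at 37 deg C; add 23 nL compound; incubate 24 hr; add Steady-Glo; hold 30 min RT; read luminescence.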
Nrf2 inh: Nrf2 pathway inhibition | Potency, µM (series often up to 46 µM), usual class: inhibitors | AID 504444 | 360,000 tested, 2.1% active | A549 ARE-Fluc reporter, luciferase luminescence, 18-24 h; also: nearly all actives have a fitted effect of over 60% in size
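Nrf2 function is reported as luminescence of an ARE-controlled luciferase in A549 cells. Compounds were tested at several concentrations, and a CellTiter-Fluor read on the same wells flagged cytotoxicity.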
TGFb inhibitor: blocks TGF-b signaling; HepG2 CAGA-GFP TGF-b/SMAD3 reporter, GFP fluorescence, 18 h; TGF-beta stimulated, 500 pg/mL final; Potency, µM (titrated, usually from 46.1 µM), usual class: inhibitors; 410,000 tested, 1.2% active; also: nearly all actives have a fitted effect of over 65% in size
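Cell-based qHTS in HEPG2 carrying a CAGA-GFP Smad reporter; compounds added before 500 pg/mL final TGF-beta, 18 h incubation at 37 degrees C, GFP fluorescence quantified per cell by imaging cytometry.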
Of the large screens only hits and unclear results are named; the others gave an inactive call. Shown are actives, neighbours in structure and some others; about 3.6% of the full set was active somewhere. Calls follow the shape of the dose curve; as a rule, active = well fitted curve in the direction sought with a large enough effect; inconclusive = small, poorly fitted or top-dose-only effect, or another doubt; inactive = no such curve, though single readings can be large; an effect the other way counts as inactive or inconclusive.

COc1ccc(-c2cn(Cc3ccc(C(=O)c4ccccc4)cc3)nn2)cc1	Nrf2 inh inconclusive, TGFb inhibitor 10µM
C[C@H](CO)N1C[C@H](C)[C@@H](CN(C)C(=O)Nc2ccccc2)Oc2ncc(C#CC3CCCCC3)cc2C1=O	none (no result: A549 tox, Nrf2 inh)
COc1ccc2c(c1)CO[C@]21O[C@H](CCO)C[C@H](O)[C@H]1O	none (no result: A549 tox, Nrf2 inh)
COc1ccc(CCC(=O)Nc2ccc(Cl)c(S(=O)(=O)N3CCCC3)c2)cc1	Nrf2 inh 18µM, TGFb inhibitor inconclusive
O=C(c1ccc([N+](=O)[O-])s1)N1CCN(c2ccccn2)CC1	Nrf2 inh inconclusive, TGFb inhibitor inconclusive
CC1(C)CC(=O)c2sc(NC(=O)c3cccs3)nc2C1	Nrf2 inh 14.6µM
CCCCCCCCCC[n+]1cc(Br)cc(Br)c1	HepG2 viability 22µM, TGFb inhibitor inconclusive (no result: A549 tox, Nrf2 ARE act, Nrf2 inh)
CC(C)=CCc1c(O)cc2c(=O)c3ccc(O)cc3oc2c1O	Nrf2 inh inconclusive, TGFb inhibitor inconclusive
Cc1ccnc(Nc2nc(-c3ccc(O)c(O)c3)cs2)c1	Nrf2 inh inconclusive, TGFb inhibitor 14µM
Clc1ccccc1-c1nn2c(-c3cc(-c4ccccc4)n[nH]3)nnc2s1	Nrf2 inh 23µM, TGFb inhibitor inconclusive (no result: Nrf2 ARE act)
O=C(COC(=O)/C=C/c1ccco1)Nc1ccc(F)cc1Cl	Nrf2 ARE act 3.16µM
COc1ccccc1-c1cc(C(F)(F)F)nc(S(=O)(=O)CCCC(=O)Nc2ccc(F)c(Cl)c2)n1	none
CC(C(=O)Nc1ccc(C#N)cc1)N(C)CC(=O)Nc1ccccc1Br (centres undefined)	Nrf2 inh inconclusive, TGFb inhibitor inconclusive
Cc1c(CCOC(=O)c2ccc(Cl)cc2Cl)sc[n+]1CC(=O)c1ccc(Br)cc1	HepG2 viability 14.1µM, TGFb inhibitor inconclusive
O=C(Nc1ccc(Cc2ccncc2)cc1)C1CC1	none
O=C(O)CN1C(=O)C=CC1=O	none (no result: A549 tox, Nrf2 inh)
O=C(CSc1nc(-c2cccs2)cc(C(F)(F)F)n1)Nc1ccccc1Cl	none
COc1ccc(CC(=O)OCc2csc(CC(=O)Nc3ccc(C)cc3)n2)cc1	none
COc1ccc2c(CC(=O)Nc3c(C)n(C)n(-c4ccccc4)c3=O)coc2c1	none (no result: Nrf2 inh)
CCOc1ccccc1CNC(=O)c1[nH]c2ccccc2c1Sc1ccccc1	Nrf2 inh inconclusive, TGFb inhibitor inconclusive
CC(=O)c1c(C)[nH]c(C(=O)C(C)Sc2nnc(NC3CC3)s2)c1C (centres undefined)	Nrf2 inh 16.4µM
Cc1nc2c(OCc3ccc(C(F)(F)F)cc3)cccn2c1N(C)CC1CC1	HepG2 viability 10µM, TGFb inhibitor 11µM (no result: A549 tox, Nrf2 inh)
Cc1ccc(S(=O)(=O)N2CCN(C(=O)c3ccco3)CC2)c(C)c1	none
NS(=O)(=O)c1ccc(Sc2ccccn2)c([N+](=O)[O-])c1	none
COC(=O)Cn1c(C)nc(=O)c(-c2ccccc2)c1C	none
CCN(CC)c1ccc(CNc2ccc3c(c2)ncn3CC)cc1	none
Cc1ccc2occ(C(=O)c3ccco3)c(=O)c2c1	Nrf2 ARE act 13µM
O=C(CN1CCN(c2ccccn2)CC1)Nc1cccc(S(=O)(=O)N2CCCC2)c1	Nrf2 inh 11.6µM
N=c1ccn(Cc2ccccc2Cl)cc1	A549 tox inconclusive (no result: Nrf2 inh)
CCOc1ccc(Br)cc1C1=NN(C(C)=O)C(c2ccc([N+](=O)[O-])s2)O1 (centres undefined)	Nrf2 ARE act inconclusive, TGFb inhibitor 13µM
COc1ccc(CCc2nc(-c3ccc(-n4cccc4)cc3)no2)cc1	Nrf2 inh 16.4µM
Clc1ccc(CNc2ncnc3[nH]ncc23)c(Cl)c1	Nrf2 inh 23µM
COc1ccc(C(C)=O)cc1CN1C(=O)NC2(CCCC2)C1=O	none
CCCOc1ccccc1C1CC(=O)Nc2cc3c(cc21)OCCO3 (centres undefined)	A549 tox inconclusive, Nrf2 inh 20.6µM, TGFb inhibitor inconclusive
CCN1CCN(S(=O)(=O)c2cc(OCC(=O)NC3CCCCC3)c(C)cc2Cl)CC1	Nrf2 inh 4.1µM, TGFb inhibitor inconclusive
Fc1ccccc1C1CC(c2ccco2)=Nc2ccccc2S1 (centres undefined)	Nrf2 ARE act inconclusive, TGFb inhibitor 18µM
COc1ccc(-c2ccc(C)cc2)cc1C1C2C=CCCC2(C)C(=O)N1Cc1ccccc1 (centres undefined)	none (no result: Nrf2 ARE act)
Cc1ccc(CCN2C(=O)CCC2(C)C(=O)NC2CCCC2)cc1 (centres undefined)	none
CCOc1ccc(NC(=O)c2c(NCc3cccnc3)sc3c2CCC(C)C3)cc1 (centres undefined)	TGFb inhibitor 13µM (no result: Nrf2 inh)
CCOC(=O)c1ccc2ncc(-c3ccccc3)nc2c1	HepG2 viability 2.51µM, Nrf2 inh inconclusive
O=C1CN(C(=O)c2ccc(Br)o2)C(c2ccc(F)cc2)c2cc(F)ccc2N1 (centres undefined)	Nrf2 inh 16µM
C=CCn1c(C)cc(C(=O)CN2C(=O)c3ccccc3S2(=O)=O)c1C	Nrf2 inh 0.65µM
O=c1ccc2nc3ccccc3sc-2c1	HepG2 viability 25µM, TGFb inhibitor 20µM (no result: A549 tox, Nrf2 inh)
Cc1sc(NC(=O)c2ccco2)c(C(c2ccc(F)cc2)N2CCN(C)CC2)c1C (centres undefined)	HepG2 viability 11µM, TGFb inhibitor 16µM
O=C(CCN1C(=O)/C(=C/c2ccccc2Cl)SC1=S)Nc1ccccc1C(=O)O	Nrf2 ARE act inconclusive
COC(=O)c1c(C)oc2ccc(N(C(C)=O)S(=O)(=O)c3ccccc3)cc12	A549 tox inconclusive, Nrf2 inh inconclusive
COc1ccc(S(=O)(=O)N2CCC(Oc3ccc(-n4cnnn4)cc3)CC2)cc1	Nrf2 inh inconclusive, TGFb inhibitor inconclusive
CC1CC2=C(NC(=S)NC2c2ccc(F)cc2)/C(=C/c2ccc(F)cc2)C1 (centres undefined)	Nrf2 inh inconclusive, TGFb inhibitor inconclusive
Cc1ccc(Cn2nc(C)c(NC(=O)CSc3nc4c(c(C(F)(F)F)n3)CCc3ccccc3-4)c2C)cc1	none
COC(=O)c1ccc(N2CCN(C(=O)C3CC3)CC2)c([N+](=O)[O-])c1	none
CCc1ccc(-c2cc(C)no2)cc1S(=O)(=O)N1CCN(c2ccccn2)CC1	Nrf2 inh inconclusive, TGFb inhibitor inconclusive
CCOC(=O)c1[nH]c2c(c1-c1ccccc1)C(=O)CC(c1ccc(OC)c(OC)c1)C2 (centres undefined)	Nrf2 inh 21µM
Cc1ccc(-c2cc(-c3ccco3)c(C#N)c(=O)[nH]2)cc1	none
CCOC(=O)CNC(c1ccccc1)c1cc(Br)ccc1NC(=O)CCN1CCOCC1 (centres undefined)	HepG2 viability 12.6µM, Nrf2 ARE act inconclusive, TGFb inhibitor inconclusive
